LmPK inhibitor – blocks Leishmania mexicana pyruvate kinase activity; Q27686; purified LmPK, Kinase-Glo ATP luminescence, 1 h; Potency, µM (doses to about 57.5 µM), for the others: top-dose activity change, negative = inhibition, actives largely listed as inhibitors; 290,000 compounds, 0.37% hits; AID 1721
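qHTS format; LmPK 0.1 nM; substrates PEP 0.5 mM and ADP 0.1 mM. One-hour room-temperature incubation, then coupled luciferase luminescence; 0.5 nM enzyme wells mark activation.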
Tb PYK inh – T. brucei pyruvate kinase inhibition | Q57TT1 | TbPYK enzyme, Kinase-Glo Plus ATP luminescence, 45 min | Potency, µM (top dose mostly 76.8 µM), for inactives: at the top dose activity, negative = inhibition, hits mostly inhibitors | 410,000 compounds, 0.12% hits; also: nearly all actives have a fitted effect of over 50% in size
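Assay buffer: 50 mM TEA pH 7.2, 100 mM KCl, 10 mM MgCl2, 0.05% BSA, 0.01% Tween-20. Pyruvate kinase from T. brucei plus substrate met compound, then ADP (130 uM final). Luminescence was read post 45 min RT.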
Giardia FBPA inh-1 – inhibitors of Giardia lamblia fructose-1,6-bisphosphate aldolase. A8B2U2. purified Giardia FBPA. Potency, µM (doses to about 59.6 µM), for inactives: at the top dose activity, negative = inhibition, hits mostly inhibitors. 290,000 compounds, 0.71% hits. AID 2451; also: nearly all actives have a fitted effect of over 55% in size
Target sequence (A8B2U2 whole entry, looked up): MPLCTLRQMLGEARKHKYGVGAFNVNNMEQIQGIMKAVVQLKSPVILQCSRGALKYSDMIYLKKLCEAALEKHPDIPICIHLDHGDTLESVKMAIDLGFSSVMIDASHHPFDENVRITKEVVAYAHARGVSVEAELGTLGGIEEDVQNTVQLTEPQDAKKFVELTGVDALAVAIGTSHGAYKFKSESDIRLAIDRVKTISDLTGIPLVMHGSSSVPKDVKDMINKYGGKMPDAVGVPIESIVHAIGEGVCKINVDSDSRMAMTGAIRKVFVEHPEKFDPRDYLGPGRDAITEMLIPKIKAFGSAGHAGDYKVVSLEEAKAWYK
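Giardia FBPA (40 nM reagent) was preincubated 10 min at RT with compound (up to 57.5 uM final), then substrate plus GAPDH/TPI/NAD/arsenate coupling system with diaphorase/resazurin was added; resorufin fluorescence (525/598 nm) was read after 20 min.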
RE007 growth inh – less growth of the S. pombe RE007 Vpr strain. S. pombe RE007 Vpr strain, BacTiter-Glo ATP luminescence, 24 h. Potency, µM (series often up to 92.2 µM), inactives show top-dose activity change, negative = less growth, actives largely listed as inhibitors. 360,000 compounds, 0.21% hits. AID 651644; active = well fitted falling curve with a large enough effect; inconclusive = small, poorly fitted or top-dose-only effect; inactive = no such curve, though single readings can be large or run the other way; also: nearly all actives have a fitted effect of over 50% in size
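Fission yeast RE007 carrying one integrated HIV-1 vpr copy, seeded at OD 0.01 in PMG+AL medium with 23 nL pinned compound. Grown 24 h at 30 degrees; viability read by BacTiter-Glo luminescence after 5 min.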
Giardia growth – Giardia lamblia growth inhibition; shares compounds with Giardia FBPA inh-1; Giardia lamblia trophozoite growth inhibition; Potency, µM (highest dose often 57.5 µM), without a hit: top-dose activity change, negative = inhibition, most hits filed as inhibitors; 1,500 compounds, 5% hits;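 also: trophozoites exposed to compound for 48 h at 37 °C; nearly all actives have a fitted effect of over 70% in size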
Mammal cell tox – counter-screen for Giardia aldolase inhibitors: mammalian cell toxicity; shares compounds with Giardia FBPA inh-1; mammalian cell viability counter-screen, qHTS; Potency, µM (doses to about 57.5 µM), inactives show at the top dose viability change, negative = toxicity, usual class: inhibitors; 1,500 compounds, 4% hits; AID 2786;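 also: Chinese hamster ovary cells used as mammalian cytotoxicity surrogate; viability measured as cellular ATP by luminescence; compound exposure lasted 48 h before reading; nearly all actives have a fitted effect of over 60% in size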
Giardia FBPA inh-2 – confirmation of Giardia fructose-bisphosphate aldolase inhibitors; Potency, µM (doses to about 57.5 µM), without a hit: top-dose activity change, negative = inhibition, most hits filed as inhibitors; AID 2787; 1,500 compounds, 5% hits; purified Giardia aldolase enzyme activity, qHTS; shares compounds with Giardia FBPA inh-1; also: nearly all actives have a fitted effect of over 45% in size
Rabbit aldolase – selectivity test for Giardia aldolase inhibitors: rabbit aldolase. shares compounds with Giardia FBPA inh-1. Rabbit muscle FBPA enzyme inhibition, selectivity counter-screen. Potency, µM (titrated, usually from 57.5 µM), for inactives: at the highest dose activity, negative = inhibition, actives largely listed as inhibitors. 1,500 compounds, 4% hits. AID 2794; also: nearly all actives have a fitted effect of over 60% in size
GAPDH coupling – counter-screen for Giardia aldolase inhibitors: GAPDH coupling enzyme; shares compounds with Giardia FBPA inh-1; GAPDH coupling enzyme counterscreen, biochemical, qHTS; Potency, µM (titrated, usually from 57.5 µM), for inactives: at the top dose activity change, negative = inhibition, most hits filed as inhibitors; 1,500 compounds, 6% hits; AID 2795; also: nearly all actives have a fitted effect of over 55% in size
* hit, by the source's call; ? = inconclusive; · = no result shown; [ ] = dose if it differs, or a comment. Most compounds without a hit are left out; they make up all but 0.95% or so of the library. Unless noted, calls follow the shape of the dose curve; as a rule, active = well fitted curve in the direction sought with a large enough effect; inconclusive = small, poorly fitted or top-dose-only effect, or another doubt; inactive = no such curve, though single readings can be large; an effect the other way counts as inactive or inconclusive. % is scaled to controls: 0 for no effect and ±100 for the full control effect; potency is read from the fitted curve at half-maximal effect.

SMILES | LmPK inhibitor | Tb PYK inh | Giardia FBPA inh-1 | RE007 growth inh | Giardia growth | Mammal cell tox | Giardia FBPA inh-2 | Rabbit aldolase | GAPDH coupling
Nn1cnnc1N/N=C/c1ccc(F)cc1 | -3.1% | -7.4% | 20µM* | 5.6% | 11.8% | 8.8% | ? | -11.0% | ?
Cc1ccc(C(=O)CCNc2ccc(Br)cc2)o1 | -2.8% | 1.3% | 2.3% | -28.7% | · | · | · | · | ·
Cc1csc(N/N=C/c2ccc([N+](=O)[O-])cc2)n1 | 2.4% | -4.4% | -16.5% | -16.1% | · | · | · | · | ·
COC(=O)c1ccc2cc(OC)c(OC)cc2c1 | · | -5.3% | · | -24.2% | · | · | · | · | ·
CCC(C)C(C(=O)OCC[N+](C)(CC)CC)c1ccccc1 (stereo unspecified) | · | 0.6% | · | · | · | · | · | · | ·
O=C1CSC(=S)N1N1C(=O)c2cccc([N+](=O)[O-])c2C1=O | ? | · | 17.7µM* | · | ? | 5.5% | 3.6% | 11.4% | 11.0%
Cc1ccc(SCCN2CCN(C)CC2)cc1 | -3.3% | 0.0% | 22.4µM* | 13.6% | -7.8%[10.4 µM] | -5.0% | 1.9% | 4.4% | 7.8%
N#CCCN(Cc1cccnc1)C(=S)NC(=O)c1ccc(S(=O)(=O)N2CCCC2)cc1 | -0.8% | ? | 7.92µM* | 3.7% | 10.4% | 7.5% | -1.8% | 5.0% | 12.5%
O=C(Nc1n[nH]c(=S)s1)c1ccco1 | -13.9% | ? | 7.08µM* | 11.3% | -5.4%[38.3 µM] | 4.0% | 39.8µM* | -11.5% | -20.6%
CCN1/C(=C2\C(=O)N(C)C(=S)N2C)C=Cc2ccccc21 | ? | ? | -19.2% | -23.8% | · | · | · | · | ·
[O-][N+](=C(c1ccccc1)c1ccccc1)c1ccccc1 | · | 6.3% | · | -10.4% | · | · | · | · | ·
COCC(=O)N1CCC2(CC1)CN(c1ccccn1)C2 | · | 6.7% | -7.2% | · | · | · | · | · | ·
CCN(CC)S(=O)(=O)c1ccc(C(=O)Nc2nnc(CSC)o2)cc1 | 1.5% | 5.9% | 15.8µM* | -3.1% | 17.8µM* | -4.8% | 5.7% | 10.0% | 6.8%
CC(=O)Nc1ccc(-c2ccnc3c2CC(C(=O)NCC2CCOCC2)O3)cc1 (stereo unspecified) | · | 3.3% | · | 11.9% | · | · | · | · | ·
C=CCN1c2ccccc2[C@]23C[C@@H](C(=O)OC)N(S(=O)(=O)c4ccc5c(c4)OCCN5C)C2=NC(C(=O)OC)=C(C(=O)OC)[C@H]13 | -1.1%[11.5 µM] | · | -1.1%[12.9 µM] | · | · | · | · | · | ·
C/C(CC(=O)Nc1ccc(Cl)cc1Cl)=N\NC(N)=S | 0.5% | -9.1% | 12.6% | 4.4% | · | · | · | · | ·
CN(C)S(=O)(=O)c1ccc(C(=O)Nc2nnc(-c3ccco3)o2)cc1 | 0.2% | 3.6% | 6.29µM* | 4.6% | 7.8%[38.3 µM] | -17.1% | 1.9% | 1.4% | -7.8%
CC1(C)Cc2c(C#N)c(N)n(-c3ccccc3)c(=S)c2CO1 | 7.2% | -1.3% | -22.2% | 4.4% | · | · | · | · | ·
O=C(N/N=C/C=C/c1cccc([N+](=O)[O-])c1)c1ccncc1 | 1.9% | 2.2% | 15.8µM* | 6.5% | 28.2µM* | -4.5% | 3.4% | -4.1% | 4.7%
CCOC(=O)c1ccc(S(=O)(=O)N2CCC(C(=O)NCC3CCCCC3)CC2)cc1 | · | 2.5% | · | -1.9% | · | · | · | · | ·
CCC1(C)Cc2ccccc2-c2nc(NN)[nH]c(=O)c21 (stereo unspecified) | 3.6% | 1.1% | 22.4µM* | 0.1% | 23.5% | 1.8% | 0.5% | -23.1% | -27.4%
Cc1[nH]c(=S)[nH]c(=O)c1CCC1OCCO1 | 4.0% | 1.0% | 7.08µM* | · | 7.1%[38.3 µM] | -1.5% | 6.9% | 8.5% | -11.0%
Cc1nc2c(=O)n(C)c(=O)nc-2n(C)n1 | -0.4% | 4.2% | ? | ? | 5.01µM* | 15.8µM* | 3.98µM* | 3.98µM* | 2.24µM*
Cc1ccc(NC(=S)Nn2cnnc2)c(C)c1 | 4.7% | · | 12.6µM* | · | -17.5% | 12.9% | -1.0% | 10.1% | 10.8%
C/C(CC(=O)Nc1ccc(Cl)c(Cl)c1)=N\NC(N)=S | 7.2% | -6.2% | 9.98µM* | 0.5% | 1.8% | -4.6% | -2.6% | -1.7% | 3.2%

From PubChem BioAssay
